# Data as given in ChEMBL document CHEMBL2218924, “A broad activity screen in support of a chemogenomic map for kinase signalling research and drug discovery” (Biochem J, 2013).
# Key:
# [1] = molecular target: T1, Ephrin type-A receptor 3 (Homo sapiens) (UniProt P29320); conditions: at 10 µM
# T1 sequence (whole entry): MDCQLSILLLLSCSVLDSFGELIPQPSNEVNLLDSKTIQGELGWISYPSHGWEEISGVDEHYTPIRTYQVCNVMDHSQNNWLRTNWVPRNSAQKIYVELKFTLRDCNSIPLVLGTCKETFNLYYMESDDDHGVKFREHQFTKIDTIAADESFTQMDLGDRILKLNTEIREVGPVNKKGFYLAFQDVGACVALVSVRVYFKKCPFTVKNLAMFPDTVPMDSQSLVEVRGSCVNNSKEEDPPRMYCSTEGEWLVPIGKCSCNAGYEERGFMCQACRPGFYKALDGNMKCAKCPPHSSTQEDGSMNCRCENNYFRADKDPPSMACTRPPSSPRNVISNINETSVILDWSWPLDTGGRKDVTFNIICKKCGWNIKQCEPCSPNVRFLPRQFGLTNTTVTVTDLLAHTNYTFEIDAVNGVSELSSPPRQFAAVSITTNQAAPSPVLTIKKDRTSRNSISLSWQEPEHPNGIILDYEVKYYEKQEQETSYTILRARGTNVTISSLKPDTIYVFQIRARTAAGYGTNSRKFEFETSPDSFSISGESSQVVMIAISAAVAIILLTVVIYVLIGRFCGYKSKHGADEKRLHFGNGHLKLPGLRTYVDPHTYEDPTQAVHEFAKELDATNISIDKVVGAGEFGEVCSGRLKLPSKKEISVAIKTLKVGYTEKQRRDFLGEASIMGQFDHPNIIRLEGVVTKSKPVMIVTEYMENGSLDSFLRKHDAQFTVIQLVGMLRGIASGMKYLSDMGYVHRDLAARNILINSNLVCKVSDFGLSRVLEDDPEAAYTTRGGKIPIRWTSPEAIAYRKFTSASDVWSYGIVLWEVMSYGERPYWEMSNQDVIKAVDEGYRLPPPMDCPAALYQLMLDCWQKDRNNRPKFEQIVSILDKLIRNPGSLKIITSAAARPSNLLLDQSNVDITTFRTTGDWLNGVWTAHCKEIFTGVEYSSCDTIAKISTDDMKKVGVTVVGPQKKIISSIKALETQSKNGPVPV
# [2] = molecular target: T2, Ephrin type-A receptor 8 (Homo sapiens) (UniProt P29322); conditions: at 1 µM
# T2 sequence (whole entry): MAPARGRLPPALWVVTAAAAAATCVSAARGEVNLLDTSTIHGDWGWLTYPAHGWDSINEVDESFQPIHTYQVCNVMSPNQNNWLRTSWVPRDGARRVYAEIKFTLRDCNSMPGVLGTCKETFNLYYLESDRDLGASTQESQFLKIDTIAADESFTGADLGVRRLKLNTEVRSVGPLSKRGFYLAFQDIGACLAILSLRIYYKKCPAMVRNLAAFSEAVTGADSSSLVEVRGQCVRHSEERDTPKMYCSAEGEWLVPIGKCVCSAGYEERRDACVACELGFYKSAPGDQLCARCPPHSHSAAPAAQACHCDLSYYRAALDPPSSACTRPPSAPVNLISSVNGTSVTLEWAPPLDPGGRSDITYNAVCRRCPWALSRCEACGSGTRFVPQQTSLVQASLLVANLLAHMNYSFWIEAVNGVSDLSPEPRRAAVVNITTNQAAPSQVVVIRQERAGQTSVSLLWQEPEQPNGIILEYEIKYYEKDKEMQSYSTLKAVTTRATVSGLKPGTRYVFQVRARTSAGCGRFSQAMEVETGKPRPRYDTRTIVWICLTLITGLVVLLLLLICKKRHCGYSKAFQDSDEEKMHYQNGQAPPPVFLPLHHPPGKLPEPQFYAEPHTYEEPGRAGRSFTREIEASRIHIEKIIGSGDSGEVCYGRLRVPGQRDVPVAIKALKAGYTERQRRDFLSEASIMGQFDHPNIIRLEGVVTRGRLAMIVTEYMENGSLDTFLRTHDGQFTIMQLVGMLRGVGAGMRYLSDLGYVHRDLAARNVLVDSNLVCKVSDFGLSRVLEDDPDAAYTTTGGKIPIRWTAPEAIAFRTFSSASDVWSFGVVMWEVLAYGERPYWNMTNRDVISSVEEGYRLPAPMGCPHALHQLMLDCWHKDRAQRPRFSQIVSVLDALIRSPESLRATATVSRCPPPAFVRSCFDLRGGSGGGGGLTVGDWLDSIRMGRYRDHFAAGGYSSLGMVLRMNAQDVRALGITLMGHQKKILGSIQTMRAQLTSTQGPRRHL
# [3] = molecular target: T2, Ephrin type-A receptor 8 (Homo sapiens); conditions: at 10 µM
# [4] = molecular target: T3, Ephrin type-B receptor 1 (Homo sapiens) (UniProt P54762); conditions: at 10 µM
# T3 sequence (whole entry): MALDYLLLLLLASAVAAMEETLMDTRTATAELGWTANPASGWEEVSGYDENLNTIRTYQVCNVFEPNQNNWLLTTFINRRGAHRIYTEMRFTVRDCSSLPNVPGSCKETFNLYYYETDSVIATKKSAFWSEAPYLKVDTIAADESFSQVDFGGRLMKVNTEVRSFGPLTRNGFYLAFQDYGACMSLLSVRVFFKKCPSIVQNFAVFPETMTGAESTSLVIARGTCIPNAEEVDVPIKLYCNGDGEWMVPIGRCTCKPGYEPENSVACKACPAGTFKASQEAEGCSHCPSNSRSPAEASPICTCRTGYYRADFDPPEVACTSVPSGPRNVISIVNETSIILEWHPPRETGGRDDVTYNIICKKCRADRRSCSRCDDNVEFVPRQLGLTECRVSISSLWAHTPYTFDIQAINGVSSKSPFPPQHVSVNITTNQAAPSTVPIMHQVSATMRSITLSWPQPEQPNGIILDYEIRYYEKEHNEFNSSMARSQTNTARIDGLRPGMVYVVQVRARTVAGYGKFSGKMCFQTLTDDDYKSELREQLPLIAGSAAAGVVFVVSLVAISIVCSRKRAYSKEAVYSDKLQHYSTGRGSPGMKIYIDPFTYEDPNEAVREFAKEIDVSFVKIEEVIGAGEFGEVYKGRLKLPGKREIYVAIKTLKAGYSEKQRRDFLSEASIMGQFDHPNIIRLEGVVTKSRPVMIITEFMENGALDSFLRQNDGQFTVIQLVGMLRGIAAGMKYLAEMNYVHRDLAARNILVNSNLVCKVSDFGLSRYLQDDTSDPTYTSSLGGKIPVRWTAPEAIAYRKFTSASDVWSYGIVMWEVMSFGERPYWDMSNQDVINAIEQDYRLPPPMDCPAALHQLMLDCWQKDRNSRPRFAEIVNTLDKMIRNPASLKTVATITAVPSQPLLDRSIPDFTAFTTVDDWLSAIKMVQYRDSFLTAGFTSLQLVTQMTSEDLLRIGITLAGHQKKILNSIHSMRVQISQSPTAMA
# [5] = molecular target: Focal adhesion kinase 1 (Homo sapiens) (UniProt Q05397); conditions: at 1 µM
# Sequence of Focal adhesion kinase 1 (Homo sapiens) (Q05397 2-1052 limits assumed): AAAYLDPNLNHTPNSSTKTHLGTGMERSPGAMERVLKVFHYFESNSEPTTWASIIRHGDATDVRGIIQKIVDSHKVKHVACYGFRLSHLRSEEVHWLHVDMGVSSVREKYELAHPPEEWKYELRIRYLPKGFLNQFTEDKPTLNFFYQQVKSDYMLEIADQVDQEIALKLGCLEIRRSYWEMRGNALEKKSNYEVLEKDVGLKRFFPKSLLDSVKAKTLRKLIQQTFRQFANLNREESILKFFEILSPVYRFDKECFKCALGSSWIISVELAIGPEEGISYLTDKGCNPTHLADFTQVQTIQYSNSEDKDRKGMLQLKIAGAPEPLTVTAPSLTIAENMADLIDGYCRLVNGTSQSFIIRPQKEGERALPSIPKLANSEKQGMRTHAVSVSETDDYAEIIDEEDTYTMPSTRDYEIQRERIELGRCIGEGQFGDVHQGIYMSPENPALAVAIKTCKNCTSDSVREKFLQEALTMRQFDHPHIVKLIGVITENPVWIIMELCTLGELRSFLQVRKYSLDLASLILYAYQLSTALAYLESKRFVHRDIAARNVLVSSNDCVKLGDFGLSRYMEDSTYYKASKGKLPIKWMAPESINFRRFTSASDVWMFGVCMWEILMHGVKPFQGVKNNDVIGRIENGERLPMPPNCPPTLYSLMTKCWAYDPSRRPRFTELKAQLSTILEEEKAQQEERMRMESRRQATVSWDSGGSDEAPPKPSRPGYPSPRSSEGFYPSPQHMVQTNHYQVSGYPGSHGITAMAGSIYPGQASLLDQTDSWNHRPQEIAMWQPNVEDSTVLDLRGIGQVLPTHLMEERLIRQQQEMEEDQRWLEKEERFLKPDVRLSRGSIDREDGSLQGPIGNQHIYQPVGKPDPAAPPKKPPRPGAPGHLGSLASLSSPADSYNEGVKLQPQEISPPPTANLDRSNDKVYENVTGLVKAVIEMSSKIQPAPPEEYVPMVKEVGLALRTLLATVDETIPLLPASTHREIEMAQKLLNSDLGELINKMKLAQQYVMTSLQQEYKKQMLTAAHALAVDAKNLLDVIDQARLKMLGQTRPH
# [6] = molecular target: T3, Ephrin type-B receptor 1 (Homo sapiens); conditions: at 1 µM
# [7] = molecular target: T4, Ephrin type-B receptor 2 (Homo sapiens) (UniProt P29323); conditions: at 1 µM
# T4 sequence (whole entry): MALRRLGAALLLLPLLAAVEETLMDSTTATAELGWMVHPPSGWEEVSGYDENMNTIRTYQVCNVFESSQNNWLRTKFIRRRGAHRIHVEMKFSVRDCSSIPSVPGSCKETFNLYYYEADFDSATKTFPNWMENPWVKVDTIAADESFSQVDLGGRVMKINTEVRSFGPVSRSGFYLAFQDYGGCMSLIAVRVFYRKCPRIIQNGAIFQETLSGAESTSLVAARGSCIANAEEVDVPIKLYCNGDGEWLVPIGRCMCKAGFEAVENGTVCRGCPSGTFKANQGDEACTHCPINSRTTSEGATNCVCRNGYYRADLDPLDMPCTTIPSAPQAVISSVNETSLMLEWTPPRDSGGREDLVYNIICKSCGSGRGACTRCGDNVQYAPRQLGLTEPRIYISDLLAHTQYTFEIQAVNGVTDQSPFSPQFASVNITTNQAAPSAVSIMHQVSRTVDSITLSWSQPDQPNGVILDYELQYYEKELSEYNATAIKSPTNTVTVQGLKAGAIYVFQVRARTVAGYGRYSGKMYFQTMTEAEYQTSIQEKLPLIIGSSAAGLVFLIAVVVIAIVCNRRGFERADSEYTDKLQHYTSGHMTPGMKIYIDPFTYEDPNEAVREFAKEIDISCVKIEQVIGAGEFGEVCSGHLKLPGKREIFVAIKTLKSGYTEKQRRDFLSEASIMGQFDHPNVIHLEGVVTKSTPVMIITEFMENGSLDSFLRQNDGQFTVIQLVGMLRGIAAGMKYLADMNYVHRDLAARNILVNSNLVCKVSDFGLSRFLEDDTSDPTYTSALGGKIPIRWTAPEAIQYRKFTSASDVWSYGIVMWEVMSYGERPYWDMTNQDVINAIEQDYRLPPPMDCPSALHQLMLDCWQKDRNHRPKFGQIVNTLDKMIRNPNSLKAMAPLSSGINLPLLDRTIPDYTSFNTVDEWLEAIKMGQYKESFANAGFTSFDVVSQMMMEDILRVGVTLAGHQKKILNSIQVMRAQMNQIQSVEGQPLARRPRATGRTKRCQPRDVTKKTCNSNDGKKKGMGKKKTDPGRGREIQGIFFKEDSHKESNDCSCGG
# [8] = molecular target: T4, Ephrin type-B receptor 2 (Homo sapiens); conditions: at 10 µM
# [9] = molecular target: T5, Ephrin type-B receptor 3 (Homo sapiens) (UniProt P54753); conditions: at 1 µM
# T5 sequence (whole entry): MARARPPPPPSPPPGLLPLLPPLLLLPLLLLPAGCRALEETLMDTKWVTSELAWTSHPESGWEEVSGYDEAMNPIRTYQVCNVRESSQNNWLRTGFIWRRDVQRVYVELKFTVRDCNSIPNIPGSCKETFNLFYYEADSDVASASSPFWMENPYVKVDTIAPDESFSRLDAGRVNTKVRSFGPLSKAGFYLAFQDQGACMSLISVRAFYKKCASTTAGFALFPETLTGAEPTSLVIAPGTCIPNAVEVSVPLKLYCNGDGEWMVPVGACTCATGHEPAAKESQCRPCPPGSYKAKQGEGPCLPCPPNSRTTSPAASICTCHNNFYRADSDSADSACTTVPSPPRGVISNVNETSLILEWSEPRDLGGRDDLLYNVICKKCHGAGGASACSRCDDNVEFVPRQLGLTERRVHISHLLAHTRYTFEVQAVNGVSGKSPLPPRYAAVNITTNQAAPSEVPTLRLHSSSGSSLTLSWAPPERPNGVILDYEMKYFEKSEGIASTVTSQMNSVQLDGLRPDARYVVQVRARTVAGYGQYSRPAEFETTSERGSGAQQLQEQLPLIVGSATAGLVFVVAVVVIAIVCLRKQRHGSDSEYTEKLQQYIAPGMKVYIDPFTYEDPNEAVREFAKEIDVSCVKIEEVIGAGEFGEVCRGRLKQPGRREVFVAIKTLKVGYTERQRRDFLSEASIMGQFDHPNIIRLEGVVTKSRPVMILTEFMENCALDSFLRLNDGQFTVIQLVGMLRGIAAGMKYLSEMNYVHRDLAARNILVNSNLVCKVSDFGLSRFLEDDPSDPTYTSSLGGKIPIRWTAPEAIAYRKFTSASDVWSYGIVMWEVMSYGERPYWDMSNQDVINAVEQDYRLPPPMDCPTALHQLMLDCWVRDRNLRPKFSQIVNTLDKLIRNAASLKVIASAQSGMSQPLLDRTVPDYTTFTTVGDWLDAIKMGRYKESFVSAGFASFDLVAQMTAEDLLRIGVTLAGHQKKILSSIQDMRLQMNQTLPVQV
# [10] = molecular target: T5, Ephrin type-B receptor 3 (Homo sapiens); conditions: at 10 µM
# [11] = molecular target: T6, Ephrin type-B receptor 4 (Homo sapiens) (UniProt P54760); conditions: at 1 µM
# T6 sequence (whole entry): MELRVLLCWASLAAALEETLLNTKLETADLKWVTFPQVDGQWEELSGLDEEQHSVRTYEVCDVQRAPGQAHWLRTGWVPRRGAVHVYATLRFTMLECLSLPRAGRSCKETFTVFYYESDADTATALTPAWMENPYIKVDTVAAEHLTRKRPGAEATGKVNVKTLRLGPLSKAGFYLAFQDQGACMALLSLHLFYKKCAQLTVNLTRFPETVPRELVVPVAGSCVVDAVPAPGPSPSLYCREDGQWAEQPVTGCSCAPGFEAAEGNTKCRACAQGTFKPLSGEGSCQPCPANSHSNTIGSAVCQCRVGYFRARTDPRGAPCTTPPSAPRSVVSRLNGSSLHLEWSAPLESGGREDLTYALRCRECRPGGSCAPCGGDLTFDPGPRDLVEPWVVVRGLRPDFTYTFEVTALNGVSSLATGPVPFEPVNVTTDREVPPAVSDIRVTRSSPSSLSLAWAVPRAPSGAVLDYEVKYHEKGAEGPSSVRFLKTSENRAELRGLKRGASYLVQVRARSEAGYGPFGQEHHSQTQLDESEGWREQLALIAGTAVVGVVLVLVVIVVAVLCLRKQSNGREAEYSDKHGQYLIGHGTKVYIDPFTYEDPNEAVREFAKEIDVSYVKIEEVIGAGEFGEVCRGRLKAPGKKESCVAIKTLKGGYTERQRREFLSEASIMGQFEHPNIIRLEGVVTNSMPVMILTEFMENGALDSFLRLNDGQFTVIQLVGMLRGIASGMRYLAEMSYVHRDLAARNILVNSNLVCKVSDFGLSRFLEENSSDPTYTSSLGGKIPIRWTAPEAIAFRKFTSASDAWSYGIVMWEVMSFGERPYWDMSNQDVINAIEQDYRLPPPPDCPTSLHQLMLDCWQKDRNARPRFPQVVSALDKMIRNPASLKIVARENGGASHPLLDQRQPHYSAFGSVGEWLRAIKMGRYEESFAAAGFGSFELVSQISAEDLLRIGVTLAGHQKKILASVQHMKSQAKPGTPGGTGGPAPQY
# [12] = molecular target: T6, Ephrin type-B receptor 4 (Homo sapiens); conditions: at 10 µM
# [13] = molecular target: Receptor tyrosine-protein kinase erbB-4 (Homo sapiens) (UniProt Q15303); conditions: at 1 µM
# Sequence of Receptor tyrosine-protein kinase erbB-4 (Homo sapiens) (Q15303 whole entry): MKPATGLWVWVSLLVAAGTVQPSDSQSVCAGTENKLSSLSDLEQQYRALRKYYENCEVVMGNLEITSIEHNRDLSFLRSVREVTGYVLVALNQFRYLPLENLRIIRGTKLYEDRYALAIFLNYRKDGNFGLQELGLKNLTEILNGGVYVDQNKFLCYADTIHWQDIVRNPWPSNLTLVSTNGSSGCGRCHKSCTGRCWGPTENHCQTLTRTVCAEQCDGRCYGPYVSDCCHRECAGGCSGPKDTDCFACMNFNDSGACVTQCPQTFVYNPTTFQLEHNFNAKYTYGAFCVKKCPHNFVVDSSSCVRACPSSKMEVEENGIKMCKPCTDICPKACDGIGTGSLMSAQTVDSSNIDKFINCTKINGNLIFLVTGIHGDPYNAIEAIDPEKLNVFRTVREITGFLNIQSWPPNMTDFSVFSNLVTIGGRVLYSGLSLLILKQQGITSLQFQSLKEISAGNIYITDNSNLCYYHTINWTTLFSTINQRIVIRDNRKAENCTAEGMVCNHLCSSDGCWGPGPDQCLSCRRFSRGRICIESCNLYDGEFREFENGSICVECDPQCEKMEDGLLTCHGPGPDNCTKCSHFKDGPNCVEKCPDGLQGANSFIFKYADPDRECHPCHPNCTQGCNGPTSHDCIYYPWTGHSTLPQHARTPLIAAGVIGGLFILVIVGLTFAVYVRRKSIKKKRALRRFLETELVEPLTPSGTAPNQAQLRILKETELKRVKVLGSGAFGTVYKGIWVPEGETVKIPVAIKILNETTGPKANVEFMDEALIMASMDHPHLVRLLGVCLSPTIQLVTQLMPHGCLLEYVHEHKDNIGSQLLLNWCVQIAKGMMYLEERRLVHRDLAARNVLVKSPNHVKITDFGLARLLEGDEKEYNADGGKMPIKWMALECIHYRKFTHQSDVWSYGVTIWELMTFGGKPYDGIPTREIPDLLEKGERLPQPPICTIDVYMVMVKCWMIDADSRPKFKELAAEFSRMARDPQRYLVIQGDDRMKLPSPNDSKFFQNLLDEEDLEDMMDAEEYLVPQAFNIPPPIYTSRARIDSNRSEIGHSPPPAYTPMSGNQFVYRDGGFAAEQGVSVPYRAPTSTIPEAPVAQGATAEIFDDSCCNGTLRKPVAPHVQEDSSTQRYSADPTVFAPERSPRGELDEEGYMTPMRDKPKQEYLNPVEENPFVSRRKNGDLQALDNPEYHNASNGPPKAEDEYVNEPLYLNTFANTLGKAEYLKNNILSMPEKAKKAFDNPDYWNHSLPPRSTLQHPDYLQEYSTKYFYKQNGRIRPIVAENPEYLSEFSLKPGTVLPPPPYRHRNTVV
# [14] = molecular target: Receptor tyrosine-protein kinase erbB-4 (Homo sapiens) (UniProt Q15303); conditions: at 10 µM
smiles,measurement,setting,value
CC(C)(C)c1nc2c3ccc(F)cc3c3c(=O)[nH]ccc3c2[nH]1,residual activity,[1],72%
same,residual activity,[2],103%
same,residual activity,[3],103%
same,residual activity,[4],99%
same,residual activity,[5],51%
NC(=O)c1ccc(-c2nc(-c3ccc4c(c3)OCCO4)c(-c3ccccn3)[nH]2)cc1,residual activity,[1],94%
same,residual activity,[6],93%
same,residual activity,[4],85%
same,residual activity,[7],96%
same,residual activity,[8],24%
same,residual activity,[9],117% (inactive)
same,residual activity,[10],98%
same,residual activity,[11],85%
same,residual activity,[12],41%
same,residual activity,[13],89%
same,residual activity,[14],59%
NC(=O)c1cccc(-c2cc(Nc3ccc(OC(F)(F)F)cc3)ncn2)c1,residual activity,[5],147%
